The list is not random: actives were taken first. Their share in the collection is about 1.2%.
RGS7-Gao: regulators of human RGS7-Galphao interaction. Multiplexed bead flow cytometry, RGS7-Galphao binding; actives lie on both sides. binding response (% of control), % at 10 µM. hit rate 0.35% among 220,000; in the data active = binding response below about 49% or above about 150%; inconclusive = no clear call, values can overlap the other calls; inactive = in between;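 note: fluorescent Galphao held in activated GDP-AlF4 state binding bead-coupled RGS7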
Avidin bead fluor: avidin bead compound fluorescence profile; Avidin beads, compound fluorescence 488/530 nm, flow cytometry; hits give high values; fluorescence (KMESF) at 10 µM; hit rate 0.38% among 220,000; AID 1775; in the data active = fluorescence above about 47
RGS16-Gao HTS: RGS16-Galphao interaction regulator (human). O15492+P09471. bead-based flow cytometry RGS16-Galphao binding, fluorescence; actives lie on both sides. binding response (% of control), % at 10 µM. hit rate 0.38% among 220,000. AID 1441;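 note: Galphao activated by GDP with aluminum fluoride before binding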
Target sequence (O15492 whole entry, looked up): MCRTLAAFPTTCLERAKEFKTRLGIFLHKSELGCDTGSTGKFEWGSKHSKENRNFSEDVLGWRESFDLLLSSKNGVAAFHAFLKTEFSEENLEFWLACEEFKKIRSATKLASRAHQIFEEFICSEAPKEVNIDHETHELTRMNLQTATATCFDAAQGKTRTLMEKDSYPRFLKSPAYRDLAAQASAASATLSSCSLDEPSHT
Target sequence (P09471 whole entry, looked up): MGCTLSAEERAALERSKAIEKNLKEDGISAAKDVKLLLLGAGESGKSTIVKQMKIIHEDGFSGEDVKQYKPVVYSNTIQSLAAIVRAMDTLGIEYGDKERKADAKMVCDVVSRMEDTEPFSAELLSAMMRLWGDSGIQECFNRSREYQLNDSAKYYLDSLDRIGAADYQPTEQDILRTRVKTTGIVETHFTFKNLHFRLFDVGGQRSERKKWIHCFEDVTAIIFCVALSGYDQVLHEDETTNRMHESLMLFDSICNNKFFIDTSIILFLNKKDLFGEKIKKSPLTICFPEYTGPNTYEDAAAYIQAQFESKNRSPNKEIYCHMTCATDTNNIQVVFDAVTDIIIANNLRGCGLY
GSH bead fluor: compound fluoresces at 488/530 nm on GSH beads. GSH beads flow cytometry, compound fluorescence 488/530 nm; hits give high values. fluorescence (KMESF) at 10 µM. hit rate 0.25% among 190,000; in the data active = fluorescence above about 89;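 note: glutathione beads carrying GST-tagged Bcl family fusion proteins plus one bare bead set; values are compound well signal with DMSO vehicle wells as background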
RGS4-Gao reg: modulates binding of RGS4 to human Galphao. hit rate 0.33% among 220,000. binding response (% of control), % at 10 µM. Multiplexed bead flow cytometry; actives lie on both sides. AID 1415; in the data active = binding response below about 49% or above about 150%; inactive = in between;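 note: fluorescent Galphao activated with aluminum fluoride binding bead-coupled RGS4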
RGS8-Gao reg: human RGS8-Galphao interaction regulation | multiplexed bead flow cytometry, RGS8-Galphao binding; actives lie on both sides | response (percent of control binding), % at 10 µM | hit rate 0.34% among 220,000 | P09471; in the data active = response below about 60% or above about 140%; inactive = in between;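 note: Galphao activated as the GDP aluminium fluoride complex binding bead-coupled RGS8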
RGS4-Gao HTS: modulates binding between human RGS4 and Galphao. shares compounds with RGS16-Gao HTS. multiplexed bead flow cytometry, RGS–Galpha-o binding. RGS4–Galpha-o binding response, % at 10 µM. hit rate 99% among 1,600. AID 1504;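 note: fluorescently labeled Galpha-o bound to GDP with aluminium fluoride binding biotinylated RGS beads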
Avidin counter: biotin-avidin bead binding disruption counter-screen. shares compounds with RGS16-Gao HTS. streptavidin beads, fluorescein-biotin binding, flow cytometry. inhibition, % at 10 µM. 1,700 tested, under 10 active;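 active = inhibition above 50%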;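 note: median green fluorescence of gated singlet beads compared with DMSO control wells; 0% = DMSO wells and 100% = complete loss of bead fluorescence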
RGS8-Gao single: RGS8-Galphao interaction regulation, single point confirmation | hit rate 3% among 1,700 | bead-based flow cytometry RGS8-Galphao binding, fluorescence; actives lie on both sides | AID 1836 | shares compounds with RGS16-Gao HTS | binding response (% of control), % at 10 µM; in the data active = binding response below about 72% or above about 130%; inactive = in between;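 note: Galphao activated as GDP AlF4 complex before binding bead RGS8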
RGS7-Gao confirm: confirmation of regulators of human RGS7-Galphao interaction; shares compounds with RGS16-Gao HTS; bead-based flow cytometry RGS7-Galphao binding; actives lie on both sides; response (percent of control binding), % at 10 µM; hit rate 7.8% among 1,700; in the data active = response below about 75% or above about 130%; inactive = in between;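 note: fluorescent Galphao activated with GDP and aluminum fluoride binding bead-coupled RGS7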
RGS16-Gao single: RGS16-Galphao interaction regulation, single point confirmation | shares compounds with RGS16-Gao HTS | bead-based flow cytometry, RGS16-Galphao binding; actives lie on both sides | response (% of control binding), % at 10 µM | hit rate 4% among 1,700; in the data active = response below about 74% or above about 130%; inactive = in between;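 note: Galphao activated as the GDP aluminium fluoride complex binding bead-coupled RGS16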
RGS4-Gao confirm: RGS4-Galphao interaction regulation, single point confirmation | shares compounds with RGS16-Gao HTS | RGS4-Galphao binding, multiplexed bead flow cytometry; actives lie on both sides | binding response (% of control), % at 10 µM | hit rate 4% among 1,700 | AID 1840; in the data active = binding response below about 74% or above about 130%; inactive = in between
RGS19-Gao conf: RGS19-Galphao interaction regulation, single point confirmation; shares compounds with RGS16-Gao HTS; bead-based flow cytometry RGS19-Galphao binding; actives lie on both sides; response (percent of control binding), % at 10 µM; hit rate 5% among 1,700; AID 1841; in the data active = response below about 50% or above about 160%; inactive = in between;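 note: 100% = no compound control and 0% = blank background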
* marks the source's active call; other numbers are inactive results; i = inactive; u = inconclusive; x = not tested or not shown; [ ] = remark or other dose. Unless noted, the rule behind the calls is not given here.

SMILES	RGS7-Gao	Avidin bead fluor	RGS16-Gao HTS	GSH bead fluor	RGS4-Gao reg	RGS8-Gao reg	RGS4-Gao HTS	Avidin counter	RGS8-Gao single	RGS7-Gao confirm	RGS16-Gao single	RGS4-Gao confirm	RGS19-Gao conf
Cc1ccc2c(C(=O)CN3CCN(c4ccccc4)CC3)c(C)[nH]c2c1	99.0	5	98.5	24	96.6	98.8	x	x	x	x	x	x	x
O=C(OCc1cccc2ccccc12)c1ccc2c(=O)[nH]c(CN3CCOCC3)nc2c1	-54.5*	-6	-114.5*	32	-137.9*	-2.4*	x	2.0	98.0	98.5	101.0	101.0	96.0
COc1ccc(C(=O)Nc2ccc(-c3cn4ccsc4n3)cc2)cc1S(=O)(=O)N1CCOCC1	-7.2*	x	-56.4*	4	-45.8*	17.2*	x	-0.7	97.9	93.1	98.5	97.7	98.1
COc1ccccc1Nc1nnc(SCC(=O)Nc2nc(-c3ccc(F)cc3)cs2)s1	103.6	7	99.0	16	95.9	99.1	x	x	x	x	x	x	x
CC(C)c1nnc(NC(=O)CSc2nnc(-c3ccco3)o2)s1	104.1	11	109.1	17	99.9	102.3	x	x	x	x	x	x	x
CCNC(=O)c1ccccc1NC(=O)c1cccc(S(=O)(=O)N2CCOCC2)c1	-3.6*	-3	-4.5*	22	-14.3*	6.6*	x	0.1	102.0	104.0	102.5	101.2	100.8
COc1ccc(-c2nc(-n3c(C)c(C(C)=O)c(C(C)=O)c3C)sc2C)cc1	43.7*	3	39.9	20	47.4*	56.5*	x	-1.3	102.3	103.6	101.1	105.0	97.7
Cn1cccc1C1Nc2ccccc2NC2=C1C(=O)CC(C)(C)C2 (stereo unspecified)	57.8	0	49.8	7	59.5	58.0*	59.5*	0.9	101.7	98.8	103.3	103.0	100.9
Cc1nc2sc(C(c3ccccc3)N3CCN(C(=O)c4ccco4)CC3)c(O)n2n1 (stereo unspecified)	103.1	7	102.2	71	101.3	102.2	x	x	x	x	x	x	x
CSCCC(NC(=O)C1CCCCC1)c1nc2ccccc2[nH]1 (stereo unspecified)	x	x	x	x	146.8	x	x	-0.6	100.8	104.1	102.0	104.7	149.2
O=C(N/N=C/c1cc2c3c(c1O)CCCN3CCC2)c1ccccc1O	14.8*	1	-13.4	9	25.0*	42.8*	x	-4.3	88.5	83.6	85.2	86.2	104.0
NC(=S)NNC(=O)c1cccc(Cl)c1	u	7	91.6	x	90.7	94.3	x	x	x	x	x	x	x
O=C(c1ccc(=O)[nH]c1)N(Cc1cccs1)C1(C(=O)NC2CCCC2)CCCCC1	108.3	4	259.0*[activator]	10	115.5	140.6*[activator]	115.5*	-0.7	104.5	104.9	105.1	102.7	101.2
Cc1ccc(-c2csc(NC(=O)CSc3nc4ccccc4c(=O)n3CCCN(C)C)n2)cc1	100.0	11	98.3	12	98.8	101.8	x	x	x	x	x	x	x
CNC(=S)N1N=C(c2ccc(Br)cc2)CC1c1ccc(N(C)C)cc1 (stereo unspecified)	u	9	103.5	16	103.7	102.0	x	x	x	x	x	x	x
Cc1nn(-c2ccccc2)c(N2CCCC2)c1/C=N/NC(=O)c1ccccc1O	107.5	11	117.6	14	111.5	105.7	x	x	x	x	x	x	x
O=C(NCC(=O)N(CC1CCCO1)C(C(=O)NC1CCCCC1)c1ccc(F)cc1)c1ccco1 (stereo unspecified)	236.6*[activator]	175*	105.9	10	165.0*[activator]	94.4	x	1.0	99.0	97.8	99.0	99.1	101.8
CN(C)/C=C(\C=O)c1ccc(Cl)cc1Cl	95.4	11	94.2	20	95.9	97.2	x	x	x	x	x	x	x
Nc1ccccc1NC1CCCCC1	116.9	10	112.7	12	118.1	113.9	x	x	x	x	x	x	x
CCOc1ccc(-c2nnc(-c3ccc(OC)cc3)o2)cc1	17.5*	2	11.5*	10	23.9*	14.5*	x	0.3	99.5	91.9	95.0	94.0	94.4
COC(=O)CCC(=O)NNC(=O)c1ccc(Cl)cc1Cl	175.5*[activator]	113*	31.6	42	103.5	83.6	103.5*	x	x	x	x	x	x
